Results published in the supplement of paper PMC12282887.
± gives the standard deviation of the averaged measurements.

What was measured:
Experiment in all cases: promoter activity interaction Z-score (Lux/OD deviation from empty-vector control); higher = stronger promoter induction by the compound
[1] = test system: E. coli BW25113 acrABp lux reporter
Summary of the method: (§1)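 OD600 and luminescence of E. coli BW25113 reporter cultures (40 µl LB Lennox, 384-well plates, 37°C) were measured every 30 min for 12 h. Integration ran over 0–8 h for wild type or 1–9 h for deletion strains, and wells with growth below 10% of the median were dropped. The score is the Z-transformed residual of growth-normalised luminescence fitted against a control.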

[2] = test system: E. coli BW25113 marRABp lux reporter
Summary of the method: as §1

[3] = test system: E. coli BW25113 micFp lux reporter
Summary of the method: as §1

[4] = test system: E. coli BW25113 ompFp lux reporter
Summary of the method: as §1

[5] = test system: E. coli BW25113 robp lux reporter
Summary of the method: as §1

[6] = test system: E. coli BW25113 soxSp lux reporter
Summary of the method: as §1

[7] = test system: E. coli BW25113 tolCp lux reporter
Summary of the method: as §1

[8] = 0.073 µg/ml, genetic background: wild type
[9] = 0.073 µg/ml, genetic background: ΔmarA
[10] = 0.073 µg/ml, genetic background: Δrob
[11] = 0.073 µg/ml, genetic background: ΔsoxS
[12] = 0.15 µg/ml, genetic background: wild type
[13] = 0.15 µg/ml, genetic background: ΔmarA
[14] = 0.15 µg/ml, genetic background: Δrob
[15] = 0.15 µg/ml, genetic background: ΔsoxS
[16] = 0.29 µg/ml, genetic background: wild type
[17] = 0.29 µg/ml, genetic background: ΔmarA
[18] = 0.29 µg/ml, genetic background: Δrob
[19] = 0.29 µg/ml, genetic background: ΔsoxS
[20] = 0.58 µg/ml, genetic background: wild type
[21] = 0.58 µg/ml, genetic background: ΔmarA
[22] = 0.58 µg/ml, genetic background: Δrob
[23] = 0.58 µg/ml, genetic background: ΔsoxS

COc1cc(Cc2cnc(N)nc2N)cc(OC)c1OC [Trimethoprim]
promoter activity interaction Z-score [1, 8]: 0.0131 ± 0.34
promoter activity interaction Z-score [1, 9]: -0.307 ± 0.0077
promoter activity interaction Z-score [1, 10]: -0.0611 ± 0.045
promoter activity interaction Z-score [1, 11]: -0.429 ± 0.0073
promoter activity interaction Z-score [1, 12]: 0.297 ± 0.54
promoter activity interaction Z-score [1, 13]: 1.43 ± 0.76
promoter activity interaction Z-score [1, 14]: 0.162 ± 0.041
promoter activity interaction Z-score [1, 15]: -0.000323 ± 0.14
promoter activity interaction Z-score [1, 16]: 0.6 ± 0.73
promoter activity interaction Z-score [1, 17]: -0.763 ± 0.81
promoter activity interaction Z-score [1, 18]: 0.526 ± 0.19
promoter activity interaction Z-score [1, 19]: 0.701 ± 0.81
promoter activity interaction Z-score [1, 20]: 0.577 ± 0.46
promoter activity interaction Z-score [1, 21]: -0.476 ± 0.038
promoter activity interaction Z-score [1, 22]: 1.39 ± 0.35
promoter activity interaction Z-score [1, 23]: 0.448 ± 0.78
promoter activity interaction Z-score [2, 8]: -0.00717 ± 0.14
promoter activity interaction Z-score [2, 9]: 0.354 ± 0.26
promoter activity interaction Z-score [2, 10]: 0.118 ± 0.14
promoter activity interaction Z-score [2, 11]: 0.299 ± 0.38
promoter activity interaction Z-score [2, 12]: 1.11 ± 0.81
promoter activity interaction Z-score [2, 13]: 1.71 ± 0.26
promoter activity interaction Z-score [2, 14]: 0.43 ± 0.16
promoter activity interaction Z-score [2, 15]: 0.811 ± 0.45
promoter activity interaction Z-score [2, 16]: 0.921 ± 0.63
promoter activity interaction Z-score [2, 17]: 1.36 ± 0.27
promoter activity interaction Z-score [2, 18]: 0.367 ± 0.12
promoter activity interaction Z-score [2, 19]: 0.729 ± 0.19
promoter activity interaction Z-score [2, 20]: 0.146 ± 0.067
promoter activity interaction Z-score [2, 21]: 0.423 ± 0.12
promoter activity interaction Z-score [2, 22]: 0.143 ± 0.17
promoter activity interaction Z-score [2, 23]: 0.484 ± 0.068
promoter activity interaction Z-score [3, 8]: 0.711 ± 0.12
promoter activity interaction Z-score [3, 9]: 0.728 ± 0.027
promoter activity interaction Z-score [3, 10]: 0.665 ± 0.28
promoter activity interaction Z-score [3, 11]: 0.533 ± 0.23
promoter activity interaction Z-score [3, 12]: 1.86 ± 0.14
promoter activity interaction Z-score [3, 13]: 1.1 ± 0.14
promoter activity interaction Z-score [3, 14]: 1.29 ± 0.44
promoter activity interaction Z-score [3, 15]: 0.842 ± 0.36
promoter activity interaction Z-score [3, 16]: 2.75 ± 0.96
promoter activity interaction Z-score [3, 17]: 1.9 ± 0.074
promoter activity interaction Z-score [3, 18]: 2.28 ± 0.79
promoter activity interaction Z-score [3, 19]: 1.33 ± 0.41
promoter activity interaction Z-score [3, 20]: 0.997 ± 0.95
promoter activity interaction Z-score [3, 21]: 0.388 ± 0.61
promoter activity interaction Z-score [3, 22]: 1.15 ± 0.38
promoter activity interaction Z-score [3, 23]: 0.825 ± 0.16
promoter activity interaction Z-score [4, 8]: -0.322 ± 0.3
promoter activity interaction Z-score [4, 9]: -1.17 ± 0.5
promoter activity interaction Z-score [4, 10]: -0.297 ± 0.54
promoter activity interaction Z-score [4, 11]: -0.129 ± 0.65
promoter activity interaction Z-score [4, 12]: 0.109 ± 0.39
promoter activity interaction Z-score [4, 13]: -0.477 ± 0.78
promoter activity interaction Z-score [4, 14]: 0.244 ± 0.7
promoter activity interaction Z-score [4, 15]: 0.51 ± 0.81
promoter activity interaction Z-score [4, 16]: 0.0831 ± 0.67
promoter activity interaction Z-score [4, 17]: -1.9 ± 0.61
promoter activity interaction Z-score [4, 18]: -0.0302 ± 1
promoter activity interaction Z-score [4, 19]: 0.395 ± 1.3
promoter activity interaction Z-score [4, 20]: -0.896 ± 0.32
promoter activity interaction Z-score [4, 21]: -0.897 ± 0.46
promoter activity interaction Z-score [4, 22]: 0.0886 ± 0.83
promoter activity interaction Z-score [4, 23]: -1.15 ± 0.39
promoter activity interaction Z-score [5, 8]: 0.791 ± 0.3
promoter activity interaction Z-score [5, 9]: 0.875 ± 0.23
promoter activity interaction Z-score [5, 10]: 2.11 ± 0.058
promoter activity interaction Z-score [5, 11]: 0.238 ± 1.1
promoter activity interaction Z-score [5, 12]: 3.64 ± 0.82
promoter activity interaction Z-score [5, 13]: 3.37 ± 0.44
promoter activity interaction Z-score [5, 14]: 4.81 ± 0.7
promoter activity interaction Z-score [5, 15]: 2.16 ± 0.27
promoter activity interaction Z-score [5, 16]: 7.43 ± 2.3
promoter activity interaction Z-score [5, 17]: 5.16 ± 0.16
promoter activity interaction Z-score [5, 18]: 8.88 ± 0.31
promoter activity interaction Z-score [5, 19]: 5.55 ± 0.44
promoter activity interaction Z-score [5, 20]: 3.89 ± 0.063
promoter activity interaction Z-score [5, 21]: 4.6 ± 5.3
promoter activity interaction Z-score [5, 22]: 3.21 ± 0.23
promoter activity interaction Z-score [5, 23]: 2.01 ± 1.6
promoter activity interaction Z-score [6, 8]: -0.0844 ± 0.22
promoter activity interaction Z-score [6, 9]: 0.118 ± 0.2
promoter activity interaction Z-score [6, 10]: 0.163 ± 0.18
promoter activity interaction Z-score [6, 11]: -0.116 ± 0.24
promoter activity interaction Z-score [6, 12]: 0.261 ± 0.11
promoter activity interaction Z-score [6, 13]: 0.204 ± 0.1
promoter activity interaction Z-score [6, 14]: 0.486 ± 0.39
promoter activity interaction Z-score [6, 15]: 0.169 ± 0.29
promoter activity interaction Z-score [6, 16]: 0.521 ± 0.032
promoter activity interaction Z-score [6, 17]: 0.796 ± 0.022
promoter activity interaction Z-score [6, 18]: 0.986 ± 0.72
promoter activity interaction Z-score [6, 19]: 0.663 ± 0.23
promoter activity interaction Z-score [6, 20]: 1.34 ± 0.14
promoter activity interaction Z-score [6, 21]: 2.96 ± 0.38
promoter activity interaction Z-score [6, 22]: 2.69 ± 1.1
promoter activity interaction Z-score [6, 23]: -0.0409 ± 0.74
promoter activity interaction Z-score [7, 8]: 0.67 ± 0.48
promoter activity interaction Z-score [7, 9]: -0.632 ± 0.36
promoter activity interaction Z-score [7, 10]: -0.116 ± 0.95
promoter activity interaction Z-score [7, 11]: -0.559 ± 0.21
promoter activity interaction Z-score [7, 12]: 0.553 ± 0.46
promoter activity interaction Z-score [7, 13]: -0.336 ± 0.28
promoter activity interaction Z-score [7, 14]: 0.749 ± 0.87
promoter activity interaction Z-score [7, 15]: 2.3 ± 2.1
promoter activity interaction Z-score [7, 16]: 1.84 ± 0.19
promoter activity interaction Z-score [7, 17]: 2.71 ± 0.84
promoter activity interaction Z-score [7, 18]: 1.92 ± 0.38
promoter activity interaction Z-score [7, 19]: 2.4 ± 1.6
promoter activity interaction Z-score [7, 20]: 1.85 ± 0.094
promoter activity interaction Z-score [7, 21]: 0.798 ± 2
promoter activity interaction Z-score [7, 22]: 1.4 ± 0.83
promoter activity interaction Z-score [7, 23]: 0.494 ± 0.71
